Laboratory results reported in PubChem BioAssay AID1159580 (chemical genetic matrix, 2015).
Several values for one entry are separate records, joined by “and”; a condition that tells them apart may be missing. Identical values can stand only once. Screen size: about 5,500 compounds; about 2,000 (36%) were called active. Roughly 18% stayed inconclusive and do not appear here. No stated cut-off is given here; in the data, active means normalized growth mostly below about 0.91 (no sharp cut-off); inconclusive means no clear call, values can overlap the other calls; inactive means mostly above about 0.92. The list shows a part of the results.

Experiment: chemical genetic growth profiling, strain panel (AID 1159580);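 further: tested at 20 µM; growth read once vehicle control cultures reached saturation at 30 °C; 1 = growth at the plate median or of vehicle wells; lower values mean less growth of the strain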
Details: S. cerevisiae deletion strains, growth OD

Measured: normalized growth

CC1(C)C[C@@H]2C(=O)CC[C@H]3O[C@]3(C)CC[C@H]21
inactive: locus YAL013W, strain DEP1, active compounds read low 1.01 | locus YAL021C, strain ccr4, active compounds read low 0.98 | locus YAL026C, strain drs2, active compounds read low 1.04 | locus YAL030W, strain snc1, active compounds read low 1.01 | locus YBL061C, strain skt5, active compounds read low 1.03 | locus YBR009C, strain hhf1, active compounds read low 1.02 | locus YBR021W, strain FUR4, active compounds read low 1.01 | locus YBR023C, strain chs3, active compounds read low 1.02 | locus YBR171W, strain sec66, active compounds read low 1.02 | locus YBR229C, strain ROT2, active compounds read low 1 | locus YBR231C, strain swc5, active compounds read low 1 | locus YBR279W, strain paf1, active compounds read low 1 | locus YCL011C, strain gbp2, active compounds read low 1.02 | locus YCL016C, strain dcc1, active compounds read low 1.01 | locus YCL029C, strain bik1, active compounds read low 0.994 | locus YCL061C, strain MRC1, active compounds read low 1.01 | locus YCL069W, strain vba3, active compounds read low 1.01 | locus YCR088W, strain abp1, active compounds read low 1.01 | locus YDL005C, strain med2, active compounds read low 1.01 | locus YDL035C, strain GPR1, active compounds read low 1.01 | locus YDL040C, strain nat1, active compounds read low 1.02 | locus YDL074C, strain BRE1, active compounds read low 1.04 | locus YDL101C, strain DUN1, active compounds read low 1.02 | locus YDL134C, strain PPH21, active compounds read low 1.01 | locus YDL185W, strain tfp1, active compounds read low 0.995 | locus YDL192W, strain arf1, active compounds read low 0.996 | locus YDR001C, strain nth1, active compounds read low 1.02 | locus YDR069C, strain doa4, active compounds read low 1.03 | locus YDR101C, strain arx1, active compounds read low 0.986 | locus YDR137W, strain rgp1, active compounds read low 1.02 | locus YDR150W, strain NUM1, active compounds read low 1.01 | locus YDR159W, strain sac3, active compounds read low 1.05 | locus YDR162C, strain NBP2, active compounds read low 1.02 | locus YDR195W, strain ref2 1.01 | locus YDR297W, strain sur2, active compounds read low 1.01 | locus YDR318W, strain mcm21, active compounds read low 0.994 | locus YDR334W, strain swr1, active compounds read low 1.01 | locus YDR335W, strain msn5, active compounds read low 1.01 | locus YDR388W, active compounds read low 0.996 | locus YDR392W, strain spt3, active compounds read low 0.914 | locus YDR502C, strain sam2, active compounds read low 0.994 | locus YEL003W, strain gim4, active compounds read low 1.01 | locus YEL037C, strain rad23, active compounds read low 1.01 | locus YEL061C, strain CIN8 (second series), active compounds read low 1.02 | locus YEL061C, strain CIN8, active compounds read low 1 | locus YER015W, strain faa2, active compounds read low 1.01 | locus YER016W, strain bim1, active compounds read low 1.01 | locus YER110C, active compounds read low 0.989 | locus YER111C, strain swi4, active compounds read low 1.01 | locus YER155C, strain BEM2 (second series), active compounds read low 1.03 | locus YER155C, strain BEM2, active compounds read low 1 | locus YER167W, strain BCK2, active compounds read low 1.01 | locus YFR010W, strain ubp6, active compounds read low 1.04 | locus YGL078C, strain dbp3, active compounds read low 0.999 | locus YGL086W, strain mad1, active compounds read low 0.966 | locus YGL167C, strain pmr1, active compounds read low 1.02 | locus YGL173C, strain kem1, active compounds read low 1.03 | locus YGL227W, strain vid30, active compounds read low 1.01 | locus YGL240W, strain doc1, active compounds read low 1.02 | locus YGL248W, strain PDE1, active compounds read low 1 | locus YGL253W, strain hxk2, active compounds read low 1.03 | locus YGR078C, strain PAC10, active compounds read low 1.02 | locus YGR135W, strain pre9, active compounds read low 0.999 | locus YGR229C, strain SMI1, active compounds read low 1.01 | locus YGR252W, strain gcn5, active compounds read low 1.01 | locus YHR013C, strain ard1, active compounds read low 1.03 | locus YHR027C, strain rpn1, active compounds read low 1.02 | locus YHR030C, strain SLT2, active compounds read low 1.01 and 0.967 | locus YHR079C, strain IRE1 (second series), active compounds read low 0.996 | locus YHR079C, strain IRE1, active compounds read low 0.953 | locus YHR094C, strain hxt1, active compounds read low 0.998 | locus YHR129C, strain ARP1, active compounds read low 1.01 | locus YHR142W, strain chs7, active compounds read low 1.02 | locus YHR200W, strain rpn10, active compounds read low 0.997 | locus YIL066C, strain RNR3, active compounds read low 1 | locus YIL073C, strain SPO22, active compounds read low 0.968 | locus YIL125W, strain kgd1, active compounds read low 0.998 | locus YIR030C, strain dcg1, active compounds read low 0.986 | locus YJL092W, strain hpr5, active compounds read low 1.02 | locus YJL095W, strain BCK1 (second series), active compounds read low 1.04 | locus YJL095W, strain BCK1, active compounds read low 1.01 and 0.961 | locus YJL115W, strain asf1, active compounds read low 1.01 | locus YJL129C, strain trk1, active compounds read low 1.02 | locus YJL134W, strain LCB3, active compounds read low 1.01 | locus YJL154C, strain vps35, active compounds read low 1.01 | locus YJL164C, strain tpk1, active compounds read low 0.995 | locus YJL166W, strain qcr8, active compounds read low 1.04 | locus YJL168C, strain set2, active compounds read low 0.994 | locus YJL187C, strain SWE1 (second series), active compounds read low 1.02 | locus YJL187C, strain SWE1, active compounds read low 1 | locus YJR043C, strain POL32, active compounds read low 1 | locus YJR066W, strain TOR1, active compounds read low 0.998
